These results are taken from ChEMBL document CHEMBL3988442, “University of Dundee, Small-Polar-MMV Screening Library” (2021).

Each structure is given as a SMILES string. For some assays here: Potency and affinity values are given separately.

Set-up in all cases: scale not given: direction of the effect not stated beside the values
The target of assay [1] is Protein translocase subunit SecA (Escherichia coli (strain K12)) (UniProt P10408). The experiment in a line: Assay to Identify E. coli SecA ATPase Inhibitors. The class given is functional. The following applies: 30 µM.
In assay [2] the target is T1, Ubiquitin-activating enzyme e1, putative (Leishmania donovani (strain BPK282A1)) (UniProt E9BSI1).
T1 sequence (whole entry): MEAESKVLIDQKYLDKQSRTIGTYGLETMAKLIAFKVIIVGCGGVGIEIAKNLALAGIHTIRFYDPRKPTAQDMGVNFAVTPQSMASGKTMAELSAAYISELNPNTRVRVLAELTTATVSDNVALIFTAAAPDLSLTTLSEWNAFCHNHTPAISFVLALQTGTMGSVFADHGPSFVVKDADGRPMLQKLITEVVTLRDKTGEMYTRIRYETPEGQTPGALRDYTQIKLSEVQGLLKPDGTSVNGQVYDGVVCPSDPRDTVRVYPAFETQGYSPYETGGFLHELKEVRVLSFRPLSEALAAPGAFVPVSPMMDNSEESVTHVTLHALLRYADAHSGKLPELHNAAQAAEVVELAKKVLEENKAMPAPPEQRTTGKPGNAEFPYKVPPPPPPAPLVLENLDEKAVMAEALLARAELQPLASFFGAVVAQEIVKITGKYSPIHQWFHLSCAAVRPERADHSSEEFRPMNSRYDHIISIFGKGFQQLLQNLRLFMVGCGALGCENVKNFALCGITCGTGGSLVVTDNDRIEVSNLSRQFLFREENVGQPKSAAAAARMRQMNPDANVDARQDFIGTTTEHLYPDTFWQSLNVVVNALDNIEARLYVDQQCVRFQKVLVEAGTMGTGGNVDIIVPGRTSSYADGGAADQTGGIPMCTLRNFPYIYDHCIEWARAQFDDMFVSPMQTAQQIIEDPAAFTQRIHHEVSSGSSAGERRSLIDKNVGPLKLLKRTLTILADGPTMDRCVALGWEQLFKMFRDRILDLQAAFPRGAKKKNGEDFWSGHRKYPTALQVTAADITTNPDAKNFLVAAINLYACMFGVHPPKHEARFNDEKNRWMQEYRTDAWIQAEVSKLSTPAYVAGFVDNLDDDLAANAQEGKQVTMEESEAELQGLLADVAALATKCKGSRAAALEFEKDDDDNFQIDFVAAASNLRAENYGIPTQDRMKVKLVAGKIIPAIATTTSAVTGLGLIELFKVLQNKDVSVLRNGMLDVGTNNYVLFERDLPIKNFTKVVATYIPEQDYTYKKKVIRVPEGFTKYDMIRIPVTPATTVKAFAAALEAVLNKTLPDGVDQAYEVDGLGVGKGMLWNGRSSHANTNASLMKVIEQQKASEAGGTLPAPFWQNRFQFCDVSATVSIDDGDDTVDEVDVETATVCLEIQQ
The experiment in a line: Leishmania donovani Ubiquitin Activating Enzyme (LdE1). The class given is functional. As to conditions: 30 µM.

Assay [3] deals with Sialic acid-binding Ig-like lectin 9 (Homo sapiens) (UniProt Q9Y336). Description: Hs-Siglec9 ALPHAscreen SOP 20170721. As to conditions: 10 µM.
In another assay the test system is Trypanosoma cruzi. Description: Trypanosoma cruzi phosphomannomutase and mannose-1-phosphate guanylyltransferase assay. The class given is functional. As to conditions: 10 µM.
Assay [4] concerns the target T2, Arginase-2, mitochondrial (Homo sapiens) (UniProt P78540).
T2 sequence (whole entry): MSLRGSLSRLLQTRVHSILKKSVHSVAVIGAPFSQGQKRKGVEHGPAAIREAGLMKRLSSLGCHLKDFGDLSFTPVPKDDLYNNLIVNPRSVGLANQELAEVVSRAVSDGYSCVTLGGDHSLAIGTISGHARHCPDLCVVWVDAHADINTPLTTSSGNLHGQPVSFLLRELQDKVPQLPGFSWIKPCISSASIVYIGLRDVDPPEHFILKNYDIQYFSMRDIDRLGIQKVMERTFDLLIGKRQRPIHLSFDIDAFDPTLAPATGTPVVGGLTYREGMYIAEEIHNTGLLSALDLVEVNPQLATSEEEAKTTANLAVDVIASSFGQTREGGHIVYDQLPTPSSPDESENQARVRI
The experiment in a line: in vitro enzyme assay to detect the production of urea directly proportional to the activity of Arginase II. Note: in the data most compounds retested in dose-response had high values. The format is functional. The following applies: 33.3 µM.

The target of assay [5] is T3, Proteasome subunit beta (Trypanosoma cruzi) (UniProt O96673).
T3 sequence (whole entry): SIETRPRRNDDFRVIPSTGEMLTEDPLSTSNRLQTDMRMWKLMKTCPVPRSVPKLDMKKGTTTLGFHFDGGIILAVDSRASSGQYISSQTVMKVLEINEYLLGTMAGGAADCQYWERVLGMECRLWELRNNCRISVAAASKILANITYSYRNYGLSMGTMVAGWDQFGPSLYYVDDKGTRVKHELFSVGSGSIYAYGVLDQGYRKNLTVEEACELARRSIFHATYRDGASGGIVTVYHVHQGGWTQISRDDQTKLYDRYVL
The experiment in a line: Trypanosoma cruzi proteasome chymotrypsin-like activity (TcProtChymo) assay. Note: in the data most compounds retested in dose-response had high values. The class given is functional. The following applies: 9.37 µM.

The species entered for another assay is Homo sapiens. Description: To identify inhibition of the IFN signalling (Jak-Stat) pathway via expression of an eGFP reporter gene under the control of an IFN-stimulated response element (ISRE) containing MxA promoter. The following applies: 30 µM. The format is functional. (In general: A reporter such as luciferase makes a cellular process visible.)
The target in assay [6] is T4, Tyrosyl-tRNA synthetase, putative (Trypanosoma cruzi (strain CL Brener)) (UniProt Q4DSP6).
T4 sequence (whole entry): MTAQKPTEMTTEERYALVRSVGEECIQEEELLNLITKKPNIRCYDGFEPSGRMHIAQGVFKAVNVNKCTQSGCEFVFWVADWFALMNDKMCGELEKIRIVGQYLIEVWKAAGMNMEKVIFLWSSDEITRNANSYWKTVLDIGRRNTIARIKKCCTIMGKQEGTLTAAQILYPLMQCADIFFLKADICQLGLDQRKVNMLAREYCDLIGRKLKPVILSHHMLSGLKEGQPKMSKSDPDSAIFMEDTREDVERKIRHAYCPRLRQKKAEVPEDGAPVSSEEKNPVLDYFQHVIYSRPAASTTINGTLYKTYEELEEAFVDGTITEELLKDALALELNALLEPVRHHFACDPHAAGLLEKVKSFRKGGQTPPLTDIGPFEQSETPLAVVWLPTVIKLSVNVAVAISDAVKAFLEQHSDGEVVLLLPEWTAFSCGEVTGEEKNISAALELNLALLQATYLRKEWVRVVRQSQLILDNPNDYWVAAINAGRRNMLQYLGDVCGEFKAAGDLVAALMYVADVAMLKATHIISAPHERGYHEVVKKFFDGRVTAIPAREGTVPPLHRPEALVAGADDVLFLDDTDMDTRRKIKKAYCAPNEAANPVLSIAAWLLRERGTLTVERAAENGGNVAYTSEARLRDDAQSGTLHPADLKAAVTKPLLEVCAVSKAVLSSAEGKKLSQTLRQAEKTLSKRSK
The experiment in a line: Trypanosoma cruzi tyrosyl tRNA synthetase (TcYRS) _High Tyrosine SOP. Note: in the data most compounds retested in dose-response had high values. The format is functional. The following applies: 30 µM.

The target of assay [7] is T4, Tyrosyl-tRNA synthetase, putative (Trypanosoma cruzi (strain CL Brener)). Description: Trypanosoma cruzi tyrosyl tRNA synthetase (TcYRS) SOP. The following applies: 30 µM. The class given is functional.
The target in assay [8] is Chromo domain-containing protein 1 (Saccharomyces cerevisiae (strain ATCC 204508 / S288c) (Baker's yeast)) (UniProt P32657). Description: ScCHD-1 Enzyme Inhibition Assay. Note: in the data most compounds retested in dose-response had high values. As to conditions: 30 µM. The format is functional.
Sequence of Chromo domain-containing protein 1 (Saccharomyces cerevisiae (strain ATCC 204508 / S288c) (Baker's yeast)) (P32657 whole entry, the tested form may be a part): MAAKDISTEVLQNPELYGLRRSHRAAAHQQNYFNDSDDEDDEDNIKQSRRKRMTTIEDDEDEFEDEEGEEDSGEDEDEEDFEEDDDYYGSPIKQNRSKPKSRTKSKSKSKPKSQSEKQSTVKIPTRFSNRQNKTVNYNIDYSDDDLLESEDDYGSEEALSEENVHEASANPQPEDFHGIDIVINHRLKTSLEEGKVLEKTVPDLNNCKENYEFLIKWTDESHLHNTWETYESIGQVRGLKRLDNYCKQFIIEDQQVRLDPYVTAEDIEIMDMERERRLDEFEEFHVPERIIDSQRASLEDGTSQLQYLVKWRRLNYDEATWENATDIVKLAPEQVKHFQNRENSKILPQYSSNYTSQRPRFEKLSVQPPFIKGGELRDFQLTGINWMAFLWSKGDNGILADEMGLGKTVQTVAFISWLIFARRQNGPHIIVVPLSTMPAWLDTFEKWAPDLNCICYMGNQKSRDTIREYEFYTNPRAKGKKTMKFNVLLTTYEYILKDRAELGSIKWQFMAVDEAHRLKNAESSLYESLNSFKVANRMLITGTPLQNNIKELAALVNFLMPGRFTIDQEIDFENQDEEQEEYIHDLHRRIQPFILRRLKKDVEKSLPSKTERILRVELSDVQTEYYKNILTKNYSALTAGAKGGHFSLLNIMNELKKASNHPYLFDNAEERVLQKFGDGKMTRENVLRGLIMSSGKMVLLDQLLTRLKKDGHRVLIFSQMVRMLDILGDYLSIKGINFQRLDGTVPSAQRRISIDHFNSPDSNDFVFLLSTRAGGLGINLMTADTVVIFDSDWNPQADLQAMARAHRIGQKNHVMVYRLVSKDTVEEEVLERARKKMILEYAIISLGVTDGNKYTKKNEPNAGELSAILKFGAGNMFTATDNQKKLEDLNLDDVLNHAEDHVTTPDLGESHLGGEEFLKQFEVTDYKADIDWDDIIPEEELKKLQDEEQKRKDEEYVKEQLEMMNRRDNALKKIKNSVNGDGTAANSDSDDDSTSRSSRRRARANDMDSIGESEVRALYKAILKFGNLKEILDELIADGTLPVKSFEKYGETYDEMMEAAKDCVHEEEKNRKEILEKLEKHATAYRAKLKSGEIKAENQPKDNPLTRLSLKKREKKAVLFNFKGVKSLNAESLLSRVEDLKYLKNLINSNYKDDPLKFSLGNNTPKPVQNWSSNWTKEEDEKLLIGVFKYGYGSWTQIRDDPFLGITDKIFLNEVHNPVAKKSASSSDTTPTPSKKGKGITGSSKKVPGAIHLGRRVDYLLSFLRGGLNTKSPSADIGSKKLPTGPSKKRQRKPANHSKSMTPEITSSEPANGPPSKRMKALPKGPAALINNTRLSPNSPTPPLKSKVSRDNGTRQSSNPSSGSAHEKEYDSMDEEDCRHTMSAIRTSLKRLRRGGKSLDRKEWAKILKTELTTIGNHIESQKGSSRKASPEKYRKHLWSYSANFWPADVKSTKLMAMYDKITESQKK

Sequence of Sialic acid-binding Ig-like lectin 9 (Homo sapiens) (Q9Y336 whole entry): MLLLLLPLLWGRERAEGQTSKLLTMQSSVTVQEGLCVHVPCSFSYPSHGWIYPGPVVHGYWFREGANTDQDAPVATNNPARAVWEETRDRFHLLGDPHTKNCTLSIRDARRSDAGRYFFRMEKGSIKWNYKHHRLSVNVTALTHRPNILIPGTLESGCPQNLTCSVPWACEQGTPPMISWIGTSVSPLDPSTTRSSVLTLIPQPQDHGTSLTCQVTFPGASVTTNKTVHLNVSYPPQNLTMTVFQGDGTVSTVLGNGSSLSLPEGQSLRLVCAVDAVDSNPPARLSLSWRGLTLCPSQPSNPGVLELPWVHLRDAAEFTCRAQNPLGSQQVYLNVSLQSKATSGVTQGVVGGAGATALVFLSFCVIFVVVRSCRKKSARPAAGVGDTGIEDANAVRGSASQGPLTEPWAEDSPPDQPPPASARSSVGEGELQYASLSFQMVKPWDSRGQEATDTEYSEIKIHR
Sequence of Protein translocase subunit SecA (Escherichia coli (strain K12)) (P10408 whole entry): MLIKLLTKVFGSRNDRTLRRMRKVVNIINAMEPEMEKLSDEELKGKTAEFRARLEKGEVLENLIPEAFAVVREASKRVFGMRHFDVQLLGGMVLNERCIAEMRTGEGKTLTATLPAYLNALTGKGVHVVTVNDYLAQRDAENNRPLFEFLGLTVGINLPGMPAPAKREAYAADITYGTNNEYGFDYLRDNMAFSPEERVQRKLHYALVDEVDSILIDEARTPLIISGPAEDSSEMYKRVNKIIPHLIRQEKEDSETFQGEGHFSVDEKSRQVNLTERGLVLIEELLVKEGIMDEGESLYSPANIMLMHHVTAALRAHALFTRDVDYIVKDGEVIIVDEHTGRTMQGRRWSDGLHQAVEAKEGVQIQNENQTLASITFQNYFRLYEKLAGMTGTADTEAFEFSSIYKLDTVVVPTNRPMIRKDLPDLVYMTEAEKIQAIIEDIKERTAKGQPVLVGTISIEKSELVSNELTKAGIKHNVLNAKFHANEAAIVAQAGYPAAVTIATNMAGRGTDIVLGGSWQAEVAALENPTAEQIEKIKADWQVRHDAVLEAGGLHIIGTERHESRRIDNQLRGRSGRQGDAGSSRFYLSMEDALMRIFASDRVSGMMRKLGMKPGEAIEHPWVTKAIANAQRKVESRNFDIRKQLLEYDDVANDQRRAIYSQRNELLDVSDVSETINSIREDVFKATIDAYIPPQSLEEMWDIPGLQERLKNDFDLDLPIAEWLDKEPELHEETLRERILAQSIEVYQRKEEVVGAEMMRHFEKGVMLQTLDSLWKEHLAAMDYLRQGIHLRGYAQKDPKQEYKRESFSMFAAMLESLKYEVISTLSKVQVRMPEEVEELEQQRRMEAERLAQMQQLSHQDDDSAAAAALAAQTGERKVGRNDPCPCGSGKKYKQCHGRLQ

Regarding `CCNC(=O)[C@@H]1C[C@@H](NC(=O)Cc2ccncc2)CN1Cc1ccsc1`, the Percent Effect in assay [1] is -12.1%; in [2], 2.7%; in [3], 3.71%; in the assay with Trypanosoma cruzi it was -4.56%; in [4], -0.35%; in [5] it was 11.6%. For the same compound, the Percent Effect in the assay filed under Homo sapiens was -2.37%; in assay [6] it was 4.79%; in assay [7], 2.44%; in assay [8], 5.29%.

For the compound `Cc1ccc(C(=O)N2CCC3(CC2)CC(N2CCOCC2)C3)cc1`, the Percent Effect was -2.43% in assay [1]; 9.09% in assay [2]; -5.57% in [3]; 1.31% in the assay with Trypanosoma cruzi; 0.457% in assay [4]; -3.18% in assay [5]. Also, the Percent Effect is -1.46% in the assay filed under Homo sapiens, 3.87% in assay [6], 2.5% in assay [7] and 0.386% in assay [8].

Consider `CCC(=O)N1CCC(O)(c2ncc(OC)nc2OC)CC1`, for which the Percent Effect is -1.18% in [1]; 9.33% in [2]; 3.93% in [3]; -3.55% with Trypanosoma cruzi; 3.1% in [4]; 9.03% in [5]. In addition, the Percent Effect in the assay filed under Homo sapiens was 8.31%; in [6], 5.29%; in [7], 7.5%; in assay [8] it was -17.1%.

With `COCCc1noc(CN2CCCCC2Cn2nc(C)cc2C)n1` (stereo not given), the Percent Effect in [1] was -2.9%; in assay [2], -2.6%; in assay [3] it was 13.8%; in the assay on Trypanosoma cruzi it was -1.68%; in assay [4] it was 2.25%; in assay [5], -3.51%. The Percent Effect in the assay filed under Homo sapiens was -5.82%; in assay [6], 0.98%; in assay [7] it was 7.06%; in assay [8], 9%.

On to `CCc1noc(C(C)N2CCC(N3CCCC3)CC2)n1` (stereo not given), for which the Percent Effect in assay [1] is -9.65%; in [2], 16%; in assay [3], 8.32%; in the assay on Trypanosoma cruzi, 5.02%; in assay [4], -5.76%; in [5] it was 7.38%. The Percent Effect in the assay listed under Homo sapiens is -3.75%; in assay [6], 5.79%; in assay [7], 12.8%; in [8], -10.6%.

Consider `COc1cc(N2CCCC(c3nccn3Cc3cscn3)C2)nc(N)n1` (stereo not given), for which the Percent Effect in assay [1] was -4.57%; in assay [2], 5.41%; in assay [3], 16.6%; with Trypanosoma cruzi, 6.89%; in assay [4], -22.7%; in [5] it was 15.1%. Further, the Percent Effect in the assay listed under Homo sapiens is 25.7%; in [6], 6.92%; in assay [7], 14.6%; in assay [8] it was -3.5%.

Regarding `CN1CC(c2ccccc2)CC12CCN(C(=O)c1cncc(Cl)c1)CC2` (stereo not given), the Percent Effect in [1] is -4.25%; in assay [2] it was 5.41%; in [3] it was 3.4%; in the assay on Trypanosoma cruzi, -0.679%; in assay [4], 0.35%; in [5], 12.3%. Further, the Percent Effect is 12.2% in the assay filed under Homo sapiens, 7.98% in assay [6], 14.6% in assay [7] and -5.7% in assay [8].

As for `Cn1cc(CN2CCCC23CCN(C(=O)c2cccn2C)CC3)cn1`, the Percent Effect was -1.03% in [1]; -6.49% in [2]; -3.73% in assay [3]; -0.876% with Trypanosoma cruzi; -2.43% in [4]; -0.441% in assay [5]. Also, the Percent Effect in the assay listed under Homo sapiens was -15.7%; in [6] it was -0.526%; in [7], 0%; in [8], -0.154%.

Take `CO[C@@H]1CCN(C(=O)c2ccccn2)[C@H]1Cc1ccccc1`: the Percent Effect in [1] was -0.453%; in [2], 19.5%; in [3] it was 2.27%; with Trypanosoma cruzi, 1.5%; in [4], -0.457%; in assay [5], 6.95%. For the same compound, the Percent Effect in the assay listed under Homo sapiens is 8.74%; in [6], 8.7%; in [7], 10%; in assay [8], -6.55%.

Turning to `CC(=O)NC1CCCN(C(=O)NCc2cccnc2-n2cccn2)C1` (stereo not given), the Percent Effect was -4.23% in assay [1]; 10.7% in assay [2]; -0.777% in assay [3]; -6.22% in the assay on Trypanosoma cruzi; 6.21% in [4]; 11.4% in assay [5]. In addition, the Percent Effect in the assay filed under Homo sapiens is 14.4%; in assay [6], 5.79%; in assay [7] it was 7.69%; in assay [8], -8.06%.

On to `CCCC(C)C(=O)N1CCC(n2cccc2C(=O)OC)CC1` (stereo not given), for which the Percent Effect is -6.33% in assay [1]; 10.4% in [2]; 13.2% in assay [3]; -1.12% in the assay on Trypanosoma cruzi; 1.43% in assay [4]; 2.46% in assay [5]. The Percent Effect in the assay listed under Homo sapiens worked out at 31%; in [6], 2.94%; in [7] it was 9.41%; in assay [8], 6.48%.
